Activity calls are given as the source filed them. How the source made its calls: active means hit-call score of the fitted dose curve at least 0.9, where 1 is the maximum; inactive means score below 0.9.

As usually defined, the AC50 is the concentration at which the activity in the assay is half-maximal.

Chain of Cytochrome P450 3A4 (Homo sapiens) (P08684 whole entry, looked up): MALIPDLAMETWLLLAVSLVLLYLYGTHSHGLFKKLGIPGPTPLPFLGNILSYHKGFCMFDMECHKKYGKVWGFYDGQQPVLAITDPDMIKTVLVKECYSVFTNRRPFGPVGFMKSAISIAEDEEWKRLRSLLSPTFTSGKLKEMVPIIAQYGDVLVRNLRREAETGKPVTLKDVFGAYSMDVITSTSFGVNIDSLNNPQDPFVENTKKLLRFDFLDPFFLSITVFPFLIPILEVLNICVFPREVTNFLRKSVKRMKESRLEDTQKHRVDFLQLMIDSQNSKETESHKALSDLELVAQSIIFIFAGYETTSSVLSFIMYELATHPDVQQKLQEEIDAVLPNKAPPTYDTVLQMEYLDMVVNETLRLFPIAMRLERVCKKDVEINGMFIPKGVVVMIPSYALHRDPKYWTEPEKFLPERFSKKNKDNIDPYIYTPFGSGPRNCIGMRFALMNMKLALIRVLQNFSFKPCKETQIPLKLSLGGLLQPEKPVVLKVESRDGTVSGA

Read-out in the experiment: Cytochrome P450 3A4 (Homo sapiens) (UniProt P08684)
The experiment can be described thus: LTEA_HepaRG_CYP3A4: Life Technologies and Expression Analysis (LTEA) Assay for CYP3A4 using HepaRG (AID 2283487). The note with it: mRNA level, 48 h; actives raise or lower the signal. The protocol:
LTEA_HepaRG is a cell based, multiplexed-readout assay that uses HepaRG, a human liver cell line, with measurements taken at 48 hours after chemical dosing on a 96-well plate.LTEA_HepaRG_CYP3A4 is one of 102 assay component(s) measured in the LTEA HepaRG cell culture assay. It is a marker of NR mediated metabolism.Data from the assay component LTEA_HepaRG_CYP3A4 was analyzed into 1 endpoint. This assay endpoint, LTEA_HepaRG_CYP3A4, was analyzed with bidirectional fitting relative to DMSO as the negative control and baseline of activity. Using a type of inducible reporter, measures of mRNA induction for gain or loss-of-signal activity can be used to understand regulation of transcription factor activity. To generalize the intended target to other relatable targets, this assay endpoint is annotated to the cyp intended target family, where the subfamily is xenobiotic metabolism.
A total of 1060 chemcials from the ToxCast library were tested in eight-point concentration-response experiments. Cell culture and cytotoxicity assays were conducted at Thermo Fisher Scientific's Custom Services facility (Madison, WI). A single lot of human HepaRG cells (Thermo Fisher Scientific, Frederick, MD) was used for the cell culture experiments. 96-well format collagen type I coated plates of human HepaRG cells were prepared using established methods. Briefly, cryopreserved HepaRG cells were thawed, plated at a density of approximately 100,000 cells/well in HepaRG Thaw, Plate, and General Purpose media (HPRG770, Thermo Fisher Scientific), and incubated for 48 hours. 0.5% DMSO was selected as vehicle control to balance the requisite need of DMSO in HepaRG cultures to maintain differentiation (for example, baseline metabolism, proportions of hepatocytes vs. cholangiocytes), while enabling further hepatic receptor pathway activation (for example, PXR and CAR) in response to chemical exposure. 48 hours after plating, the culture medium was replaced with HepaRG Serum-Free Incudtion Media. Cells were exposed to each test chemical in duplicate and maintained in CO2 incubators for another 48 hours. Chemical plates were thawed to room temperature and 200x concentrations of treatment groups were prepared. 8-point conentration-reponse curves were made with the highest exposure at 100 uM, followed by half-log dilutions, all in 0.5% DMSO. Each test plate contained variouse controls, induction positive controls (1mM phenobarbital), cytotoxicity positive controls ([…] aflatoxin B1), vehicle controls (0.5% DMSO), and total lysis controls (0.5% DMSO). Cell morphology images were taken using an Essen IncuCyte FLR automated microscope, with six 96-well plates imaged in about 24 minutes. Images were captured and exported and JPEG files. Spent culture media was transfered to black-well plates for the LDH assay, and remaining media was sorted at -80 C for later use. Cells were treated with RLT buffer and frozen until shipped for gene expression analysis. Total RNA was isolated from the cell suspension in 75 uL of Buffer RLT (Qiagen, Germantown, MD 20874) by Quintiles/Expression Analysis (Durham, NC) using a custom isolation procedure. Total RNA from each plate well was transferred to a preamplification plate. Fluidigm's 96.96 Dynamic ArrayTM (Fluidigm, Amsterdam, the Netherlands) technology was used for gene expression analyses by quantitative reverse transcription polymerase chain reaction (qRT-PCR, performed by Quintiles/Expression Analysis, Durham, NC)89. Standard TaqManTM Assays (Applied Biosystems/ThermoFisher Scientific, Foster City, CA) were used to assess the expression of 93 genes selected based on their selectivity and sensitivity to important hepatic receptors known to be modulated by environmental chemicals; importance in human hepatocyte functionality; and hepatotoxicity. […]
As to `CS(=O)(=O)c1cc(C(F)(F)F)ccc1C(=O)c1cnoc1C1CC1`, the AC50 was 35 µM (active).

Take `Cc1ccc(N=CN(C)C=Nc2ccc(C)cc2C)c(C)c1`: the result was inactive. For `CCCN(CC)CC1COC2(CCC(C(C)(C)C)CC2)O1` (stereo not given), the compound was called inactive.

Consider `CCOc1nc(C(Cl)(Cl)Cl)ns1`, for which the outcome was inactive. Turning to `Cc1c(COC(=O)[C@@H]2[C@H](/C=C(\Cl)C(F)(F)F)C2(C)C)cccc1-c1ccccc1`, the AC50 is 11.3 µM (active). In the case of `N#Cc1c(Cl)cccc1Cl`, the outcome was inactive.

For `CCNP(=S)(OC)O/C(C)=C/C(=O)OC(C)C` (stereo not given), the AC50 was 8.97 µM (active). For the compound `COc1ccc(-c2ccccc2)cc1NNC(=O)OC(C)C`, the call was inactive. `CCN(CC)c1nc(C)cc(OP(=S)(OC)OC)n1`: the AC50 is 10.9 µM (active).

In the case of `CC1(C)C(C(=O)OC(C#N)c2cccc(Oc3ccccc3)c2)C1(C)C` (stereo not given), the AC50 was 50 µM (active).

On to `COC(=O)NS(=O)(=O)c1ccc(N)cc1`, for which the compound was classed as inactive. The same measure, in the same setting: next, `CN/C(=N\[N+](=O)[O-])NCc1cnc(Cl)s1`: “inactive”. As to `COP(=S)(OC)SCn1nnc2ccccc2c1=O`, the AC50 is 25 µM (active).

Turning to `CC(C)N1C(=O)N(c2ccccc2)CSC1=NC(C)(C)C`, the AC50 is 12 µM (active). Still for that read-out and setting: under `CC(C)Nc1nc(Cl)nc(NC(C)C)n1` stands 7.35 µM (active); under `COc1cc(OC)nc(NC(=O)NS(=O)(=O)c2ncccc2OCC(F)(F)F)n1`, 13.3 µM (active). For the compound `O=c1n(Cl)c(=O)n(Cl)c(=O)n1Cl`, the result was inactive. Same read-out and setting: next, `Cc1cnc(C2=NC(C)(C(C)C)C(=O)N2)c(C(=O)O)c1` (stereo not given): “inactive”. On the same count and under the same terms, under `O=C1C2CC=CCC2C(=O)N1SC(Cl)(Cl)Cl` (stereo not given) stands “inactive”; under `COCc1cnc(C2=NC(C)(C(C)C)C(=O)N2)c(C(=O)O)c1` (stereo not given), “inactive”. As to `CCOP(=S)(OCC)Oc1nc(Cl)n(C(C)C)n1`, the AC50 is 4.55 µM (active).

With `CS(=O)(=O)c1ccc(C(=O)C2C(=O)CCCC2=O)c([N+](=O)[O-])c1`, the compound was called inactive. Still for that read-out and setting: next, `Cc1cc(C)nc(Nc2ccccc2)n1`: “inactive”. The same measure, in the same setting: under `CN=C=S` stands “inactive”.

For the compound `Cc1nc(N(C)C)nc(OC(=O)N(C)C)c1C`, the AC50 was 40.7 µM (active). For the compound `O=C(O)c1c(Cl)ccc2cc(Cl)cnc12`, the outcome was inactive. Consider `CC(C)NC(=O)N1CC(=O)N(c2cc(Cl)cc(Cl)c2)C1=O`, for which the AC50 is 2.97 µM (active). Turning to `O=P(O)(O)CCCl`, the compound was called inactive.

For the compound `CCN(CC)C(=O)C(C)Oc1cccc2ccccc12` (stereo not given), the half-maximal activity concentration (AC50) was 2.65 µM (active). Still for that read-out and setting: under `Clc1nc(Cl)nc(Nc2ccccc2Cl)n1` stands 18.5 µM (active). On the same count and under the same terms, under `N#CN=C1SCCN1Cc1ccc(Cl)nc1` stands 30.6 µM (active). Turning to `CC(C)C1(C)N=C(c2ncccc2C(=O)O)NC1=O` (stereo not given), the compound was called inactive. As for `CC1(C)CON(Cc2ccccc2Cl)C1=O`, the AC50 is 5.64 µM (active).

Turning to `CCOP(=O)(OCC)Oc1nc(Cl)c(Cl)cc1Cl`, the concentration at half-maximal activity (AC50) was 49.8 µM (active). The same measure, in the same setting: next, `CCOC(=O)C(C)OC(=O)c1cc(Oc2ccc(C(F)(F)F)cc2Cl)ccc1[N+](=O)[O-]` (stereo not given): 4.78 µM (active).

Turning to `Nc1c(Cl)c(F)nc(OCC(=O)O)c1Cl`, the result was inactive. Consider `CCOc1nc(F)cc2nc(S(=O)(=O)Nc3c(Cl)cccc3Cl)nn12`, for which the AC50 was 1.85 µM (active). Consider `C=CCOC(=O)C(C)(C)OC(=O)c1cc(-n2c(=O)cc(C(F)(F)F)n(C)c2=O)ccc1Cl`, for which the AC50 was 16.6 µM (active). As for `Nc1c(Cl)c(Cl)nc(C(=O)O)c1Cl`, the outcome was inactive. Regarding `CC(C)(C)C(=O)C(Oc1ccc(Cl)cc1)n1cncn1` (stereo not given), the AC50 was 2.67 µM (active).

For the origin of these results see PubChem BioAssay (EPA / NIEHS).
